Experimental data reported in PubChem BioAssay AID493168 (National Center for Advancing Translational Sciences (NCATS), 2011).
Records with an inconclusive call do not appear. Active and inactive are the calls of the source. Calls come from the whole dose curve; as a rule, active = well fitted inhibition curve with a large enough effect; inconclusive = small, poorly fitted or top-dose-only effect, or effect the other way; inactive = flat fitted curve, though single readings scatter.

Molecular target: Ubiquitin carboxyl-terminal hydrolase 2 (Homo sapiens) (UniProt O75604)
Sequence (O75604 whole entry, looked up): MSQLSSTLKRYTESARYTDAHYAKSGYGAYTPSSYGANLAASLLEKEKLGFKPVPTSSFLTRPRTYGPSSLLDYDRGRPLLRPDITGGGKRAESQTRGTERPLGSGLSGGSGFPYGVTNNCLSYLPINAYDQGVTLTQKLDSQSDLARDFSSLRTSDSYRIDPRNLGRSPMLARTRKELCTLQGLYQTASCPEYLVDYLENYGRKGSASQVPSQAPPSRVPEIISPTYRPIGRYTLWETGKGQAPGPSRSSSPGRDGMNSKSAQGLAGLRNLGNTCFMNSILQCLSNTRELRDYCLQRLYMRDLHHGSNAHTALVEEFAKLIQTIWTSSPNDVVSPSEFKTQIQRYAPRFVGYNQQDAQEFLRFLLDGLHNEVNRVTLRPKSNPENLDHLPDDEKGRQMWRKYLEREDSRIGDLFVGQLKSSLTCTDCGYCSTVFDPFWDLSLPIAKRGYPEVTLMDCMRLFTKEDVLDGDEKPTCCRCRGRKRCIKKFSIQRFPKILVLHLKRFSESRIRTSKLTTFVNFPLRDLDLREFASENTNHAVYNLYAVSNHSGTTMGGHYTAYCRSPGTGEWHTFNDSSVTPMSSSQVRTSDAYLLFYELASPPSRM
Experiment: Confirmation Assay for Inhibitors of Ubiquitin-specific Protease USP2a Using CHOP2 as the Reporter; note: nearly all actives have a fitted effect of over 55% in size
Details: USP2 core, Ub-CHOP2 coupled reporter fluorescence; series mostly up to 38.3 µM; activity change, negative = inhibition: at the top concentration
Text: NIH Molecular Libraries Probe Centers Network [MLPCN] NIH Chemical Genomics Center [NCGC] MLSCN Grant: XO1-MH079852-01 PI Name: Nicholson, Ben. Progenra Inc, Malvern, PA NCGC Assay Overview: Homeostasis of cellular proteins is maintained through a combination of synthesis and degradation. The pathway that accounts for the majority of protein degradation is the ubiquitin-proteasomal pathway. Ubiquitin (Ub) is highly conserved in all cells and the generation of a multi-Ub chain typically targets proteins for degradation by the proteasome. However, ubiquitination is highly reversible and dynamic. Deubiquitination, the reverse process, is catalyzed through the action of enzymes referred to as isopeptidases or deubiquitinating enzymes (DUBs). This group of enzymes is collectively responsible for maintaining adequate pools of free ubiquitin and regulating the ubiquitination status of cellular proteins. The class of DUBs referred to as the ubiquitin-specific proteases (USP) family functions endoproteolytically to cleave Ub chains from a wide range of protein substrates. USP2a deubiquitinates fatty acid synthase (FASN) which has recently been identified as an emerging oncology target. To identify inhibitors of USP2a a cell-free assay was employed. […] The reporter enzyme chosen is an […] called CHOP2, which is activated when the Ub is cleaved by USP2. The free and now activated reporter can subsequently act on its reporter substrate. Thus, this coupled assay gives a fluorescent read-out at excitation/emission wavelengths of 485/531. The assay was developed by Progenra, Inc. and has been licensed for sale by LifeSensors, Inc. as Ub-CHOP2-Reporter-Kit (#PR1101).
NCGC Assay Protocol Summary: The assay buffer, prepared fresh at the day of the assay, contains 20mM Tris-HCl pH 8.0, 2mM CaCl2, 2mM beta-Mercaptoethanol, 0.05% CHAPS. 3ul of 20nM (10nM final) USP2 core, which is stored on ice, is dispensed into a medium-binding black solid Kalypsys 1,536 well plate using the Kalypsys dispenser. The assay plate is then pinned with 23nL compound with the Kalypsys pintool in columns 5-48. The controls are pinned as follows: column 1 two-fold dilutions of 2M NEM in duplicate; column 2 2M NEM (final concentration 38.2mM); column 3&4 DMSO. The assay plate is incubated at RT for 30min. Subsequently, 1.5uL of 100nM (25nM final) Ub-CHOP2 and 1.5uL of 100nM (25nM final) Reporter Substrate (both stored on ice and protected from light) were dispensed into the plate using the Kalypsys dispenser. Plates were read after 60min RT incubation on a ViewLux (Perkin Elmer) plate reader using the following wavelengths Ex 485nm /Em 531nm. Data were normalized to the to AC100 inhibition (NEM). Concentration-response curves were fitted to the normalized data and the concentration-response curves were then classified based on curve quality (r2), response magnitude and degree of measured activity. The time zero reading was used to flag fluorescence artifacts. Keywords: ubiquitination, deubiquitination, proteases, profluorescent, MLSMR, MLPCN, NIH Roadmap, qHTS, NCGC
Potency is the fitted concentration of half-maximal effect.

Activity change, negative = inhibition, inactive:
CSc1cccc(NC(=O)c2ccccc2N(C)S(C)(=O)=O)c1 -1.63%
O=C1OC[C@@H]2CCCN2C(=O)[C@@H](CC(=O)N(CCO)Cc2ccccc2)C/C=C\C[C@@H]1Cc1ccc(F)cc1 2.66%
CCOC(=O)c1c(C)[nH]c(C(=O)COC(=O)CSC)c1C 2.27%
COCCCNCCCOc1ccc(C)cc1Br -2.1%
CC1=CC(C)(C)N(C(=O)c2ccccc2)c2ccccc21 -0.389%
Clc1ccccc1-c1nnc2sc(-c3cccs3)nn12 -1.13%
CC(=O)N1CCCc2cc(S(=O)(=O)CCC(=O)N3CCN(c4cccc(C)c4)C(C)C3)ccc21 (stereo not given) -0.169%
O=C(NC1CCCCC1)C(c1ccco1)N(Cc1ccco1)C(=O)c1ccco1 (stereo not given) 1.34%
Cn1nnnc1Sc1ncnc2scc(-c3ccc4c(c3)OCO4)c12 -2.78%
CCOc1ccc2[nH]c(=O)c(CN(CCc3ccccc3)C(=O)c3cnccn3)cc2c1 -3.4%
CN(c1ccccc1)S(=O)(=O)c1ccc(Cl)c(C(=O)NCCc2c[nH]c3ccccc23)c1 -0.219%
C=CCn1c(Br)nc2c1c(=O)n(C)c(=O)n2C -3.17%
CCC(C)c1ccc(O)c(N)c1 (stereo not given) 6.58%
CCOC(=O)COc1c(OC)cc(Cl)cc1C1Nc2ccccc2C(=O)N1c1ccccc1 (stereo not given) 2.24%
Cc1ccc(C(=O)N/C(=C/c2cccs2)C(=O)NCc2ccco2)cc1 4.83%
COc1ccc(CCNC(=O)COC(=O)CNS(=O)(=O)c2ccc(SC)c([N+](=O)[O-])c2)cc1 2.08%
Cc1[nH]c2ccccc2c1C(c1ccccn1)c1c(C)[nH]c2ccccc12 -0.144%
CCOC(=O)c1c(C)c(C(=O)O)n(C)c1C 7.14%
Cc1cc(C)n2cc(CSc3nnnn3-c3ccccc3C)nc2n1 -2.31%
CC(=O)COc1ccc2c(-c3ccccc3)cc(=O)oc2c1 7.04%
COc1ccc(S(=O)(=O)N2CCCCC2)cc1NC(=O)Cc1c[nH]c2ccccc12 -0.822%
O=C(Nc1cnn(Cc2ccccc2)c1)c1nc2ncccn2n1 -1.86%
CCn1c(COc2ccccc2)nnc1SCC(=O)CC(=O)Nc1ccccc1OC -1.21%
Cc1ccc(C(C)C)c(OCc2nn(CC(=O)c3ccc(OC(F)F)cc3)c3[n+]2CCCCC3)c1 -5.42%
Cc1cc(NC(=O)COC(=O)CCCOc2ccc(Cl)cc2C)no1 -1%
CCCOC(=O)CCCCC1SCC(NC(=O)OC)C1NC(=O)OC (stereo not given) -0.631%
COc1cc(C2C(C#N)=C(N)Oc3c2ccc2ccccc32)ccc1OCC(=O)Nc1cccc(C)c1 (stereo not given) -2%
CCCNC(=O)NCc1ccc(N2CCCC2=O)cc1 -1.66%
CC1Cc2ccccc2N1C(=O)Cn1c(=O)oc2cc(S(=O)(=O)NC3CCCC3)ccc21 (stereo not given) 1.18%
Cc1cnc(N)c2c(=O)oc3ccccc3c12 5.48%
CN(C)c1cccc(C(=O)NNC(=O)C23CC4CC(CC(C4)C2)C3)c1 -0.517%
CCOC(=O)C1CCN(C(=O)COC(=O)c2c(C)c(CC)nc3ccccc23)CC1 -0.67%
O=C(c1cccc(F)c1)N1CCN(S(=O)(=O)c2ccccc2)CC1 0.0388%
C=CC[C@H](CC(=O)OC(C)(C)C)C(=O)OC[C@@H]1CCCN1C(=O)[C@H](CC=C)CC(=O)N[C@H](CO)Cc1ccccc1 4%
CC1=NC(C(F)(F)F)(C(F)(F)F)C2=C(CC(C)(C)CC2=O)N1Cc1ccco1 -1.12%

Potency, active:
O=C(Cc1ccc(S(=O)(=O)N2CCOCC2)s1)Nc1nc2c(s1)CCCC2 14.7 µM
C#CCOCCOCCOCCNc1nc(N2CCN(C(=O)CCCCCCCCCCNC(=O)[C@H]([C@@H](C)CC)n3cc(CCCCCN)nn3)CC2)nc(N2CCN(C(=O)CCCCCCCCCCNC(=O)[C@H]([C@@H](C)CC)n3cc(CCCCN=C(N)N)nn3)CC2)n1 6.56 µM
NS(=O)(=O)c1ccc(N=Nc2c(O)c(C(=O)O)cc3ccccc23)cc1 13.1 µM
CCCCCCCCCCC[N+](C)(C)CC/C=C1/c2ccccc2Sc2ccc(Cl)cc21 9.27 µM
Cc1ccc(S(=O)(=O)N2[C@@H](c3ccc(C(C)(C)C)cc3)C(C(=O)O)=CC[C@H]2c2ccc(C(C)C)cc2)cc1 9.27 µM
